Hedgehog inh – Sonic Hedgehog pathway inhibition; AID 2313; actives 2.1% (n = 22,000); inhibition, % (concentration not given with the values); Shh-LIGHT2 Gli-luciferase reporter, 30 h;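 active means mean inhibition across valid replicates above about 65%, limit read from the data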;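 further: pathway switched on by Shh-conditioned medium diluted 1 in 25 in low serum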
BJeLR viability – BJeLR cell viability reduction. BJeLR fibroblasts viability, CellTiterGlo ATP luminescence, 48 h; HRASV12, hTERT and SV40 LT/ST transformed. viability loss activity score, % (concentration not given with the values). actives 0.64% (n = 30,000). AID 2275; in the data active means viability loss activity score above about 50%;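 further: higher score means fewer live cells and less ATP luminescence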
An asterisk follows results filed as active; u = inconclusive; x = no result shown. Many of the other results were omitted from the sample, so hits are more common in it than they were.

SMILES	Hedgehog inh	BJeLR viability
COc1ccc(C2=NN(C(=O)c3ccccc3O)C(O)(C(F)(F)F)C2)cc1 (configuration not stated)	x	6
C=C1C(=O)O[C@@H]2C[C@H](C)[C@@]3(O)C[C@H](O)[C@@](C)(C[C@@H](OC(=O)C(C)C)[C@@H]12)O3	17	-2
COc1ccc(CNC(=O)C2CCN(S(=O)(=O)c3cnc[nH]3)CC2)cc1	x	2
C[C@H](CO)N1C[C@H](C)[C@@H](CN(C)S(=O)(=O)c2ccc(Cl)cc2)Oc2c(NC(=O)Nc3ccccc3)cccc2C1=O	-88	2
Cc1cc(C)nc(SCC(=O)c2ccccc2)n1	x	9
O=C(NCCN1CCN(c2cccc(Cl)c2)CC1)Nc1ccc(Cl)cc1	x	-1
Cc1cccc(N2CCN(CCNC(=S)Nc3c(C)cccc3C)CC2)c1C	x	0
CCc1cccc(NC(=O)CCCN2C(=O)COc3ccc(C)cc32)c1	x	-4
Cc1ccc(S(=O)(=O)CCSc2sc(C#N)c3c2C(=O)CC(C)(C)C3)cc1	66*	1
C/C=C(/C)C(=O)O[C@H]1C=C(CO)C(=O)[C@H](OC(=O)/C(C)=C/CO)[C@H]1C(C)C	46	81*
C[C@@H]1CN([C@@H](C)CO)C(=O)c2cc(NC(=O)Nc3ccc(F)cc3)ccc2O[C@H]1CN(C)C(=O)Nc1ccc(F)cc1	-1	x
CC1(C)CC(=O)C=C(SCC(=O)Nc2cc(C(F)(F)F)cc(C(F)(F)F)c2)S1	92*	7
COc1cccc(-n2nnc3c(=O)n(CC(=O)c4ccc(Cl)cc4)cnc32)c1	x	-5
C=C1C(=O)O[C@H]2[C@H]1[C@@H](OC(=O)C(C)(O)C(C)Cl)C(OC(C)=O)/C(C(=O)OC)=C\CC[C@@]1(C)O[C@H]21 (some centres not stated)	73*	85*
N#CC(C#N)=C(Nc1ccc(Br)cc1)SCc1ccc(F)cc1	109*	40
C[C@@H]1CCCCO[C@@H](CN(C)C(=O)Nc2ccc(C(F)(F)F)cc2)[C@@H](C)CN([C@H](C)CO)C(=O)c2cc(NS(=O)(=O)c3ccc(Cl)cc3)ccc2O1	119*	x
C=C1C(=O)O[C@H]2C1[C@H](OC(=O)/C(C)=C/CO)C/C(C)=C\CC[C@@]1(C)OC21 (some centres not stated)	26	-7
O=C(OCn1nnc2ccccc2c1=O)C1(c2ccc(Cl)cc2)CCCC1	x	-7
Cc1nc2sccn2c(=O)c1CCN1CCC(=C(c2ccccc2)c2ccc(F)cc2)CC1	71*	3
COc1ccccc1C1CC(=O)Nc2cc3c(cc21)CCC3 (configuration not stated)	x	51*
CC1(C)CCC(C)(C)c2cc(C(=O)Nc3ccc(C(=O)O)cc3)ccc21	u	17
O=C1CCC(=O)N1CN(C(=O)C(F)(F)F)c1ccccc1	x	-12
CC(C)n1c2ccccc2c2nnc(SCCCC(=O)c3ccc(F)cc3)nc21	x	7
CCC1CN2CCc3cc(OC)c(OC)cc3[C@@H]2C[C@@H]1C[C@H]1NCCc2cc(OC)c(OC)cc21 (some centres not stated)	x	86*
C[C@H]1CN([C@@H](C)CO)C(=O)c2cccc(NS(=O)(=O)c3ccccc3)c2O[C@H]1CN(C)S(=O)(=O)c1ccc(Cl)cc1	55	1
SMILES	Hedgehog inh	BJeLR viability
CC(C)=CCc1c(O)cc2oc3c(CC=C(C)C)c(O)c(O)c(CC=C(C)C)c3c(=O)c2c1O	103*	x
COc1ccc(CN(C)C[C@H]2Oc3ccc(NC(=O)Cn4cnnn4)cc3C(=O)N([C@@H](C)CO)C[C@H]2C)cc1	-25	-4
C[C@H]1CN([C@@H](C)CO)C(=O)c2cccc(NC(=O)Nc3ccc4c(c3)OCO4)c2O[C@@H]1CN(C)Cc1ccc(Cl)c(Cl)c1	-13	3
O=c1cc(N2CCOCC2)oc2c1ccc1ccccc12	-70	4
Cn1cccc1/C=N/N1CCN(C2c3ccccc3-c3ccccc32)CC1	x	2
Cn1c(SCc2ccc(C(F)(F)F)cc2)nnc1-c1ccc(OCC(F)(F)F)nc1	74*	1

Screens from PubChem.
